From PubChem BioAssay (Tox21)
Inconclusive results are not listed. Entries that show only a call come without a potency. Active and inactive are the calls of the source. Calls come from the whole dose curve; as a rule, active = well fitted activation curve with a large enough effect in the signal ratio in the repeat runs (not every such curve was filed as active); inconclusive = weak or mixed curves; inactive = flat fitted curve, though single readings scatter; the % refers to the signal ratio.

Assay: qHTS assay to identify small molecule agonists of the hypoxia (HIF-1) signaling pathway (AID 1224846)
Settings: HRE-bla ME-180 cells, beta-lactamase ratio, 17 h; series mostly up to 76.8 µM
Excerpt: U.S. Tox21 Program National Center for Advancing Translational Sciences [NCATS] NIH Chemical Genomics Center [NCGC] U.S. Environmental Protection Agency [EPA] National Institutes of Environmental Health Sciences [NIEHS] National Toxicology Program [NTP] U.S. Food and Drug Administration [FDA] Tox21 Assay Overview: Hypoxia-inducible factor-1 (HIF-1) is the major hypoxia-regulated transcription factor that controls cellular responses to low oxygen concentration. HIF-1 is composed of two subunits: hypoxia responsive HIF-1-alpha and constitutively expressed HIF-1-beta, which is also known as aryl hydrocarbon receptor nuclear translocator. During hypoxic conditions, HIF-1-alpha heterodimerizes with HIF-1-beta and translocates into the nucleus where the HIF-1 complex binds to the hypoxia-response element (HRE) and activates expression of target genes such as VEGF (vascular endothelial growth factor). The HIF-1 pathway is essential to normal growth and development, and is involved in the pathophysiology of cancer, inflammation, and ischemia. Using a beta-lactamase reporter-gene under control of the hypoxia response element, a cell-based assay [CellSensor(TM) HRE-bla ME-180 from Life Technologies, Carlsbad, CA] was used to measure hypoxia-induced signaling. Tox21 10K library compounds were measured for their ability to induce the reporter gene activity.
Tox21 Assay Protocol Summary: HRE-bla ME-180 cells were dispensed at 2,000 cells per well in 6 uL of assay medium containing 0.5% dialyzed FBS into black wall/clear-bottom 1536-well plates using a Multidrop Combi (Thermo Scientific, Waltham, MA) dispenser. After the assay plates were incubated at 37C and 5% CO2 for 5 hrs, 23 nL of compounds dissolved in DMSO, positive controls or DMSO only was transferred to each well of the assay plate using a Pintool station (Kalypsys, San Diego, CA). The assay plates were incubated at 37C and 5% CO2 for 17 hrs. One uL of LiveBLAzerTM B/G FRET substrate (CCF4-AM) (Life Technologies) was added to each well using a Flying Reagent Dispenser (Aurora Discovery, San Diego, CA).

| Structure (SMILES) | Potency |
| --- | --- |
| CCCCCCC(O)CCCCCCCCCCC(=O)O (stereo not given) | inactive |
| CC(C)CCOCc1ccccc1 | inactive |
| O=C(O)c1cn(-c2ccc(F)cc2)c2cc(N3CCNCC3)c(F)cc2c1=O | inactive |
| CC(=O)O[C@]1(C(C)=O)CC[C@H]2[C@@H]3C[C@H](C)C4=CC(=O)CC[C@]4(C)[C@H]3CC[C@@]21C | inactive |
| O=C(O)c1cccc(C(=O)O)c1 | inactive |
| CCC[C@H](N[C@@H](C)C(=O)N1[C@H](C(=O)O)C[C@@H]2CCCC[C@@H]21)C(=O)OCC | inactive |
| CCCCN(CCO)CCCC | inactive |
| O | inactive |
| Cc1ccnc2c1NC(=O)c1cccnc1N2C1CC1 | inactive |
| c1cnc2cc3c(cc2n1)C1CNCC3C1 | inactive |
| CC[C@@H](N)CO | inactive |
| CC(C)(C)NCC(O)c1cc(O)cc(O)c1 (stereo not given) | inactive |
| CC(=O)C1=C(C)[C@@H]2C[C@@]3(C1)[C@H](C)CC[C@H]3C2(C)C | inactive |
| CC(C)CCOC(=O)c1ccc(N(C)C)cc1 | inactive |
| Cc1cc(C2(c3cc(C)c(O)cc3C)OS(=O)(=O)c3ccccc32)c(C)cc1O | inactive |
| O=c1n(CC2CO2)c(=O)n(CC2CO2)c(=O)n1CC1CO1 (stereo not given) | inactive |
| CC(C)(C)NC(=O)[C@@H]1CN(Cc2cccnc2)CCN1C[C@@H](O)C[C@@H](Cc1ccccc1)C(=O)N[C@H]1c2ccccc2C[C@H]1O | inactive |
| CC(C)(C)NCC(O)COc1ccccc1OCC1CCCO1 (stereo not given) | inactive |
| O=C(OCc1ccccc1)c1ccc(O)cc1 | inactive |
| OCC(CO)N[C@H]1C[C@](O)(CO)[C@@H](O)[C@H](O)[C@H]1O | inactive |

| Structure (SMILES) | Potency |
| --- | --- |
| O=C(O)CCc1ccccc1 | inactive |
| CCCC(=O)c1ccccc1 | inactive |
| NC(=Nc1ccccc1)Nc1ccccc1 | inactive |
| CC(=O)CC(=O)Nc1ccc2[nH]c(=O)[nH]c2c1 | inactive |
| CCCCC/C=C/CC1CC(=O)OC1=O (stereo not given) | inactive |
| COC(c1ccccc1)(c1ccccc1)[C@H](Oc1nc(C)cc(C)n1)C(=O)O | inactive |
| COc1ccc(COC(C)=O)cc1 | inactive |
| O=S(=O)(O)c1ccc2nc(-c3ccccc3)[nH]c2c1 | inactive |
| CCN1CCCC1CNC(=O)c1cc(S(=O)(=O)CC)c(N)cc1OC (stereo not given) | inactive |
| C=CS(=O)(=O)O | inactive |
| CC(=O)CC(C)=O | inactive |
| CCOc1ccccc1C(N)=O | inactive |
| CO[Si](OC)(OC)c1ccccc1 | inactive |
| CCC(C)(Oc1ccc(C2(c3ccc(OC(C)(CC)C(=O)O)cc3)CCCCC2)cc1)C(=O)O (stereo not given) | inactive |
| CCOC(=O)C(C)C(C)=O (stereo not given) | inactive |
| CCCCOCCOC(=O)c1ccccc1C(=O)OCCOCCCC | inactive |
| CCCN[C@H]1CCc2nc(N)sc2C1 | inactive |
| CC1COC(=O)O1 (stereo not given) | inactive |
| CN1C(=O)c2ccc([N+](=O)[O-])cc2C1=O | inactive |
| COC(=O)/C=C/c1ccccc1 | inactive |
